From PubChem BioAssay (Tox21)
Several values for one entry are separate records, joined by “and”; a condition that tells them apart may be missing. Equal entries are not always repeated. Inconclusive results are not listed. A structure can be active in one record and inactive in another. Activity calls are given as the source filed them. Unless noted, calls come from the whole dose curve; as a rule, active = well fitted curve in the direction sought with a large enough effect in the repeat runs; inconclusive = weak or mixed curves; inactive = no such curve, though single readings can be large; an effect the other way counts as inactive or inconclusive.

Assays:
[1] = qHTS assay for small molecules that induce genotoxicity in human embryonic kidney cells expressing luciferase-tagged ATAD5 (AID 651632); conditions: HEK293T ATAD5-luciferase induction, 16 h; series mostly up to 83.3 µM; note: nearly all actives have a fitted effect of over 15% in size; note: potency is the fitted concentration of half-maximal effect
Outline: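 A rise in luciferase signal from ATAD5-tagged HEK293T cells marks genetic stress. Cells were exposed to compounds for 16 hr at 37C, 5% CO2, then luciferase was quantified after a 30 min room-temperature incubation with Amplite.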

[2] = qHTS assay for small molecule agonists of the p53 signaling pathway - cell viability (AID 651633; calls by dose curve; note: nearly all actives have a fitted effect of over 30% in size; note: potency is the fitted concentration of half-maximal effect); conditions: p53RE-bla HCT-116 viability, ATP luminescence, 16 h; series mostly up to 83.3 µM
Outline: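 Viability counter-read: CellTiter-Glo luminescence (30 min, room temperature) in the same p53RE-bla plates. These plates had been exposed to compounds for 16 h at 37 C.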

[3] = qHTS assay for small molecules that induce genotoxicity in human embryonic kidney cells expressing luciferase-tagged ATAD5 - cell viability (AID 651634; calls by dose curve; note: nearly all actives have a fitted effect of over 25% in size; note: potency is the fitted concentration of half-maximal effect); conditions: HEK293T ATAD5-luc cells viability, CellTiter-Fluor, 15.5 h; series mostly up to 83.3 µM
Outline: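 Cytotoxicity counter-readout: after 15.5 hr compound treatment at 37C, live-cell protease activity in ATAD5-luciferase HEK293T cells measured by CellTiter-Fluor fluorescence, 30 min development at 37C.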

[4] = qHTS assay for small molecule disruptors of the mitochondrial membrane potential (AID 720635); conditions: HepG2 mitochondrial membrane potential, Mito-MPS dye ratio; series mostly up to 83.2 µM; note: potency is the fitted concentration of half-maximal effect
Outline: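 Mitochondrial membrane potential tracked with Mito-MPS dye, red aggregates (ex 540/em 590 nm) against green monomers (ex 490/em 535 nm). Compound treatment 1 hr at 37C, dye 30 min in HepG2.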

[5] = qHTS assay to test for compound auto fluorescence at 590 nm (red) in HepG2 cells (AID 720674); conditions: HepG2 autofluorescence, red 540/590 nm, 1 h; series mostly up to 91.3 µM
Outline: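 We screened compounds on adherent HepG2 cells, incubating them for an hour at 37 C in 5% CO2 before reading emission at 590 nm under 540 nm excitation; values reflect equivalence to Rose Bengal sodium fluorescence.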

[6] = qHTS assay to test for compound auto fluorescence at 535 nm (green) in HepG2 cells (AID 720675); conditions: green autofluorescence 485/535 nm, 1 h; series mostly up to 91.3 µM
[7] = qHTS assay to test for compound auto fluorescence at 460 nm (blue) in HEK293 cells (AID 720678); conditions: blue autofluorescence 405/460 nm; series mostly up to 91.3 µM
Outline: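 Blue-channel (Ex/Em 405/460 nm) intensity measured in HEK293 cultures after overnight compound exposure at 37C; signal expressed relative to triamterene. Cells plated 2,000 per well in 10% dialyzed FBS medium and allowed 4-5 hr to attach.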

[8] = qHTS assay to test for compound auto fluorescence at 590 nm (red) in HEK293 cells (AID 720679); conditions: red autofluorescence 540/590 nm; series mostly up to 91.3 µM
Outline: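 Red-channel autofluorescence (Ex/Em 540/590 nm; Rose Bengal sodium reference) was measured after overnight 37C, 5% CO2 exposure of attached HEK293 cells, 2,000 per well in medium with 10% dialyzed FBS.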

[9] = qHTS assay for small molecule disruptors of the mitochondrial membrane potential - cell viability (AID 720634; calls by dose curve;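 note: human HepG2 liver cancer cells; nearly all actives have a fitted effect of over 20% in size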); conditions: HepG2 viability, ATP luminescence (CellTiter-Glo), 1 h; series mostly up to 83.2 µM
Outline: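 Cytotoxicity was quantified from ATP content by CellTiter-Glo luminescence in the same wells as the MMP dye read-out. HepG2 (2,000 cells/well) were plated overnight and exposed to compounds for 1 hr at 37 C.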

Measured: Potency

Oc1ccc(O)cc1
active: [2] 21.1 µM and 13.6 µM and 17.2 µM
inactive: [1] | [3] | [4] | [5] | [6] | [7] | [8]

c1ccc2sc(SSN3CCOCC3)nc2c1
inactive: [1] | [2] | [3] | [9] | [5] | [7]
active: [4] 34.3 µM and 27.3 µM

CCCc1c(OCCCCc2nn[nH]n2)ccc(C(C)=O)c1O
inactive: [1] | [3] | [9] | [7]
26.6 µM (active) and inactive: [2]
active: [4] 26.6 µM

Clc1nc(Cl)c(Cl)c(Cl)c1Cl
inactive: [1] | [2] | [3] | [5] | [7] | [8]

OC[C@H]1O[C@@H]2O[C@H]3[C@H](O)[C@@H](O)[C@@H](O[C@H]4[C@H](O)[C@@H](O)[C@@H](O[C@H]5[C@H](O)[C@@H](O)[C@@H](O[C@H]6[C@H](O)[C@@H](O)[C@@H](O[C@H]7[C@H](O)[C@@H](O)[C@@H](O[C@H]8[C@H](O)[C@@H](O)[C@@H](O[C@H]1[C@H](O)[C@H]2O)O[C@@H]8CO)O[C@@H]7CO)O[C@@H]6CO)O[C@@H]5CO)O[C@@H]4CO)O[C@@H]3CO
inactive: [1] | [2] | [3] | [9] | [5] | [7] | [8]

O=C(c1ccccc1)c1ccccc1O
inactive and 61.1 µM (active): [4]
inactive: [1] | [3] | [6] | [7]

CC(C)OC(=O)C(C)(C)Oc1ccc(C(=O)c2ccc(Cl)cc2)cc1
inactive: [1] | [3] | [4] | [5] | [7] | [8]

O=C(/C=C/C=C/c1ccc2c(c1)OCO2)N1CCCCC1
active: [1] 10.9 µM
inactive: [2] | [3] | [7] | [8]

c1cc(N(CC2CO2)CC2CO2)ccc1OCC1CO1 (stereo not drawn)
active: [1] 13.7 µM and 17.2 µM | [2] 68.7 µM
inactive: [9] | [4] | [5] | [6] | [7] | [8]

Cc1ccc2c(n1)Oc1ccc(C(C)C(=O)OCC(=O)N(C)C)cc1C2 (stereo not drawn)
inactive: [2] | [3] | [9] | [6] | [7]

C/C=C/C(=O)O
inactive: [1] | [2] | [3] | [5] | [6] | [7] | [8]

Cc1ccc(C(=O)c2cc(O)c(O)c([N+](=O)[O-])c2)cc1
active: [2] 23.7 µM and 54.5 µM | [3] 30.6 µM | [4] 26.6 µM and 4.86 µM
inactive: [1] | [9] | [6] | [7] | [8]

c1ccc(Nc2ccccc2)cc1
active: [4] 61.1 µM and 19.3 µM
inactive: [1] | [2] | [3] | [9] | [5] | [6] | [7] | [8]

COC(=O)Nc1nc2ccc(S(=O)c3ccccc3)cc2[nH]1 (stereo not drawn)
inactive: [1] | [2] | [3] | [4] | [6] | [7] | [8]

COC(=O)C1=C(C)NC(C)=C(C(=O)OCCN(C)Cc2ccccc2)C1c1cccc([N+](=O)[O-])c1 (stereo not drawn)
inactive: [1] | [5] | [6] | [7] | [8]
active: [4] 18.8 µM

O=c1oc(=O)c2cc3c(=O)oc(=O)c3cc12
inactive: [1] | [3] | [4] | [5] | [6] | [7] | [8]

CCCC(=O)O
inactive: [1] | [2] | [3] | [4] | [5] | [6] | [7]

CCCCC(CC)COCC1CO1 (stereo not drawn)
inactive: [1] | [2] | [3] | [9] | [4] | [5] | [6] | [7] | [8]
